Here are results for 16 molecules from ChEMBL document CHEMBL3988442, “University of Dundee, Small-Polar-MMV Screening Library” (2021).

For experiment [1], the target named is T1, Aspartate--tRNA(Asp/Asn) ligase (Mycobacterium tuberculosis (strain ATCC 25618 / H37Rv)) (UniProt P9WFW3). Note: in the data most compounds retested in dose-response had high values.
T1 sequence (whole entry): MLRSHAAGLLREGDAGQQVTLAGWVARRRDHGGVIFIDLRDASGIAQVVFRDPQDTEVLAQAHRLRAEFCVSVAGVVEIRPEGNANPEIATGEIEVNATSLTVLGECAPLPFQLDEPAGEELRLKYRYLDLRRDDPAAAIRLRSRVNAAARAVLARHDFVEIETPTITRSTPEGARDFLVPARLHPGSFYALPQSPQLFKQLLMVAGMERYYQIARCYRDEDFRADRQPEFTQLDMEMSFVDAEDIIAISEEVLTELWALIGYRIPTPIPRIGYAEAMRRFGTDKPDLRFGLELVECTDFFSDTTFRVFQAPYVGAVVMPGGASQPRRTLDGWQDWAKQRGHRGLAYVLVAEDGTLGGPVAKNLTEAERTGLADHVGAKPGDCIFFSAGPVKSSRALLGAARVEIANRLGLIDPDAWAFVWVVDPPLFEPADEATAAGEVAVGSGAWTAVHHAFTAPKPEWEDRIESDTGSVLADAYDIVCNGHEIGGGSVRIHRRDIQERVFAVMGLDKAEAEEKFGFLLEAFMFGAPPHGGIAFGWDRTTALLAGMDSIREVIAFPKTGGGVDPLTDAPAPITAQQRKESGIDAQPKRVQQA
Nature of the experiment: Assay for Asp RNA synthetase-1 from Mycobacterium tuberculosis. The experiment is classed as functional. Further details: scale not given: direction of the effect not stated beside the values. Particulars: 30 µM.

The target of experiment [2] is Shiga toxin 2 (Escherichia coli O157:H7) (UniProt P09385+P09386). Kind of experiment: E. coli 0.157:H7 Shiga Toxin SOP - stx2 screening assay. The note with it: 30 µM. Details: scale not given: direction of the effect not stated beside the values. The experiment is classed as functional.

For `CSc1ccc(CNC(c2ccccc2)c2nccn2C)cc1` (configuration not stated), the Percent Effect in experiment [1] is 3.61%; in experiment [2], -1.22%.

Take `CCCc1cc(NC2CCc3ncnn3C2)n2ncnc2n1` (configuration not stated): the Percent Effect in experiment [1] was -2.01%; in experiment [2], 1.41%.

For `O=C(c1ccnnc1)N1C[C@H](Oc2cccnc2)[C@H]2OCCC[C@H]21`, the Percent Effect came to 2.1% in experiment [1] and 3.62% in experiment [2].

For the molecule `CCn1cnnc1CNC(=O)c1ccc(Cl)cc1F`, the Percent Effect was 1.24% in experiment [1] and -53.7% in experiment [2].

`CCc1nc(CN(C)CC(c2cccs2)N2CCOCC2)no1` (configuration not stated): the results for the Percent Effect in experiment [1] and in experiment [2] were -4.22% and -5.08%, respectively.

In the case of `CC[C@@]1(O)CCN(C(=O)c2ccsc2)C[C@H]1O`, the Percent Effect was -4.99% in experiment [1] and -16.9% in experiment [2].

In the case of `Cn1c(CNc2c(F)cccc2-n2cccn2)cc(=O)n(C)c1=O`, the Percent Effect in experiment [1] was -0.864%; in experiment [2] it was 0.236%.

Take `CSc1ccc(C(CNC(=O)C2CC2)N2CCc3sccc3C2)cc1` (configuration not stated): the figures for the Percent Effect in experiment [1] and in experiment [2] were -0.15% and 11.2%, respectively.

`COCC(=O)N1CCC2(CC1)CCN(Cc1ccccn1)C2=O`: the Percent Effect stood at 3.22% in experiment [1] and 7.27% in experiment [2].

In the case of `Cc1ccc(=O)n(CC2(O)CCN(Cc3cnc(C)nc3)CC2)n1`, the Percent Effect in experiment [1] was determined as 1.71%; in experiment [2], 5.87%.

Turning to `CCC(=O)N(C)C1CCN(Cc2ncc(C)c(OC)c2C)CC1`, the values for the Percent Effect in experiment [1] and in experiment [2] were -0.759% and -19.9%, respectively.

As to `O=C(NCCn1ccnc1)N1CCCC1c1ccsc1` (configuration not stated), the Percent Effect in experiment [1] is -7.57%; in experiment [2], -9.24%.

As for `CN(Cc1ccco1)Cc1cncc2c1CCN(c1ncccn1)C2`, the results for the Percent Effect in experiment [1] and in experiment [2] were 0.874% and -26.7%, respectively.

On to `CCCNC(=O)C(C)n1cc(Br)cn1` (configuration not stated), for which the Percent Effect in experiment [1] is 5.47%; in experiment [2], -46.7%.

In the case of `COCCc1noc(CNCC2CCCN2c2cccnn2)n1` (configuration not stated), the Percent Effect in experiment [1] is 4.93%; in experiment [2], -3.58%.

`CCC(C)c1noc(C2CCN(C(=O)c3cccnc3)CC2)n1` (configuration not stated): the Percent Effect in experiment [1] is 17%; in experiment [2] it was -27.8%.
